In article PMC11006913:
Positions count from the first letter of the chain named.

What was measured:
Test in all cases: PBM; 200 nM protein, PBS
Settings in all cases: dsDNA, one strand shown
SHOX [1] = biological target: SHOX (Homo sapiens, UniProt O15266 103-189)
HOXA4 [2] = biological target: HOXA4 (Homo sapiens, UniProt Q00056 201-287, W262R)
HOXA4 [3] = biological target: HOXA4 (Homo sapiens, UniProt Q00056 201-287, R217L)
SHOX [4] = biological target: SHOX (Homo sapiens, UniProt O15266 103-189, R173C)
HOXA4 [5] = biological target: HOXA4 (Homo sapiens, UniProt Q00056 201-287)
HOXA4 [6] = biological target: HOXA4 (Homo sapiens, UniProt Q00056 201-287, W262F)
HOXC9 [7] = biological target: HOXC9 (Homo sapiens, UniProt P31274 178-260, K195R)
HOXB6 [8] = biological target: HOXB6 (Homo sapiens, UniProt P17509 132-218, K202E)
HOXC9 [9] = biological target: HOXC9 (Homo sapiens, UniProt P31274 178-260)
MSX2 [10] = biological target: MSX2 (Homo sapiens, UniProt P35548 130-214, R199I)
HOXC9 [11] = biological target: HOXC9 (Homo sapiens, UniProt P31274 178-260, R193K)
MSX2 [12] = biological target: MSX2 (Homo sapiens, UniProt P35548 130-214)
HOXC9 [13] = biological target: HOXC9 (Homo sapiens, UniProt P31274 178-260, R222W)
MSX2 [14] = biological target: MSX2 (Homo sapiens, UniProt P35548 130-214, F161Y)
HOXB6 [15] = biological target: HOXB6 (Homo sapiens, UniProt P17509 132-218)
SIX6 [16] = biological target: T1, SIX6 (Homo sapiens, UniProt O95475 114-200, L167I)
T1 sequence: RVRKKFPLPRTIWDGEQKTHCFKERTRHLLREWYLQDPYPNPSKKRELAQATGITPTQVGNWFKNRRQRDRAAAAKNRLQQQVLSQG

SIX6 [17] = biological target: T2, SIX6 (Homo sapiens, UniProt O95475 114-200, L143V)
T2 sequence: T1 sequence with L30V, I54L

SIX6 [18] = biological target: T3, SIX6 (Homo sapiens, UniProt O95475 114-200, H141N)
T3 sequence: T1 sequence with H28N, I54L

SIX6 [19] = biological target: T4, SIX6 (Homo sapiens, UniProt O95475 114-200, T165P)
T4 sequence: T1 sequence with T52P, I54L

SIX6 [20] = biological target: T5, SIX6 (Homo sapiens, UniProt O95475 114-200, L167M)
T5 sequence: T1 sequence with I54M

SIX6 [21] = biological target: T6, SIX6 (Homo sapiens, UniProt O95475 114-200, L143M)
T6 sequence: T1 sequence with L30M, I54L

SIX6 [22] = biological target: T7, SIX6 (Homo sapiens, UniProt O95475 114-200, L143I)
T7 sequence: T1 sequence with L30I, I54L

SIX6 [23] = biological target: T8, SIX6 (Homo sapiens, UniProt O95475 114-200, T165G)
T8 sequence: T1 sequence with T52G, I54L

SIX6 [24] = biological target: T9, SIX6 (Homo sapiens, UniProt O95475 114-200, T139Q)
T9 sequence: T1 sequence with T26Q, I54L

SIX6 [25] = biological target: T10, SIX6 (Homo sapiens, UniProt O95475 114-200, T165A)
T10 sequence: T1 sequence with T52A, I54L

SIX6 [26] = biological target: T11, SIX6 (Homo sapiens, UniProt O95475 114-200, L167V)
T11 sequence: T1 sequence with I54V

SIX6 [27] = biological target: T12, SIX6 (Homo sapiens, UniProt O95475 114-200)
T12 sequence: T1 sequence with I54L

SIX6 [28] = biological target: T13, SIX6 (Homo sapiens, UniProt O95475 114-200, T165I)
T13 sequence: T1 sequence with T52I, I54L

Chain of SHOX (Homo sapiens, UniProt O15266 103-189) (O15266 103-189): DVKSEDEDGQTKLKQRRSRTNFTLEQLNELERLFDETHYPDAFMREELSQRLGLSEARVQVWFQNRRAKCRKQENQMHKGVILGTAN
Chain of SHOX (Homo sapiens, UniProt O15266 103-189, R173C) (O15266 103-189 R173C): as the sequence (O15266 103-189) above, with R71C counted along it
Chain of HOXC9 (Homo sapiens, UniProt P31274 178-260, R222W) (P31274 178-260 R222W): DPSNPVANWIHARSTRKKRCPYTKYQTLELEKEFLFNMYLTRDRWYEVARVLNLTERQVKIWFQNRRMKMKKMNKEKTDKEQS
Chain of HOXC9 (Homo sapiens, UniProt P31274 178-260) (P31274 178-260): as the sequence (P31274 178-260 R222W) above, with W45R counted along it
Chain of HOXA4 (Homo sapiens, UniProt Q00056 201-287, W262R) (Q00056 201-287 W262R): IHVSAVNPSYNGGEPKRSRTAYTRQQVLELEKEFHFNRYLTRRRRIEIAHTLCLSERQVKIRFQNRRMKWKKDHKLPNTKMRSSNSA
Chain of HOXA4 (Homo sapiens, UniProt Q00056 201-287, W262F) (Q00056 201-287 W262F): as the sequence (Q00056 201-287 W262R) above, with R62F counted along it
Chain of HOXA4 (Homo sapiens, UniProt Q00056 201-287, R217L) (Q00056 201-287 R217L): as the sequence (Q00056 201-287 W262R) above, with R17L, R62W counted along it
Chain of MSX2 (Homo sapiens, UniProt P35548 130-214, F161Y) (P35548 130-214 F161Y): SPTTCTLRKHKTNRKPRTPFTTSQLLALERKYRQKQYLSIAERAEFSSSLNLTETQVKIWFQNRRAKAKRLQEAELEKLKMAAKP
Chain of HOXA4 (Homo sapiens, UniProt Q00056 201-287) (Q00056 201-287): as the sequence (Q00056 201-287 W262R) above, with R62W counted along it
Chain of HOXB6 (Homo sapiens, UniProt P17509 132-218) (P17509 132-218): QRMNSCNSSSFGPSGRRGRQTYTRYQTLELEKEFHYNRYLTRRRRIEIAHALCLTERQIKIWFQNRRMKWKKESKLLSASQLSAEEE
Chain of HOXC9 (Homo sapiens, UniProt P31274 178-260, R193K) (P31274 178-260 R193K): as the sequence (P31274 178-260 R222W) above, with R16K, W45R counted along it
Chain of MSX2 (Homo sapiens, UniProt P35548 130-214, R199I) (P35548 130-214 R199I): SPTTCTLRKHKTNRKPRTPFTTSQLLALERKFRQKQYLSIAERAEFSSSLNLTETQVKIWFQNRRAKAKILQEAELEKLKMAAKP
Chain of HOXC9 (Homo sapiens, UniProt P31274 178-260, K195R) (P31274 178-260 K195R): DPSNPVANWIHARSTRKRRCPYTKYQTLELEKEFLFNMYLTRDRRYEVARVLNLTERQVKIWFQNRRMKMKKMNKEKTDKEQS
Chain of HOXB6 (Homo sapiens, UniProt P17509 132-218, K202E) (P17509 132-218 K202E): as the sequence (P17509 132-218) above, with K71E counted along it
Chain of MSX2 (Homo sapiens, UniProt P35548 130-214) (P35548 130-214): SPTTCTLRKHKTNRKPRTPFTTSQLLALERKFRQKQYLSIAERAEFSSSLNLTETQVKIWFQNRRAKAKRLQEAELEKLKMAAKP

**Q.** ATTATCCA was tested. Which binding signal (SHOX [1]) did it give?
**A.** 9.69 upbm affinity estimate (log intensity, higher = more binding, comparable within an allelic series)

**Q.** How did the binding signal (SHOX [1]) turn out when CTTATAGA was run?
**A.** 8.03 upbm affinity estimate (log intensity, higher = more binding, comparable within an allelic series)

**Q.** CGAGCGCC was tested. Which binding signal (SHOX [1]) did it give?
**A.** 7.01 upbm affinity estimate (log intensity, higher = more binding, comparable within an allelic series)

**Q.** What about the binding signal (HOXA4 [2]) of the same sequence?
**A.** 9.78 upbm affinity estimate (log intensity, higher = more binding, comparable within an allelic series)

**Q.** And the binding signal (HOXA4 [3])?
**A.** 9.82 upbm affinity estimate (log intensity, higher = more binding, comparable within an allelic series)

**Q.** And the binding signal (SHOX [4])?
**A.** 7.09 upbm affinity estimate (log intensity, higher = more binding, comparable within an allelic series)

**Q.** And the binding signal (HOXA4 [5])?
**A.** 9.8 upbm affinity estimate (log intensity, higher = more binding, comparable within an allelic series)

**Q.** What about the binding signal (HOXA4 [6]) of the same sequence?
**A.** 9.91 upbm affinity estimate (log intensity, higher = more binding, comparable within an allelic series)

**Q.** With CCAGGGAC as the sequence, how does the binding signal (SHOX [1]) read?
**A.** 7.08 upbm affinity estimate (log intensity, higher = more binding, comparable within an allelic series)

**Q.** What about the binding signal (HOXC9 [7]) of the same sequence?
**A.** 9.47 upbm affinity estimate (log intensity, higher = more binding, comparable within an allelic series)

**Q.** What about the binding signal (HOXB6 [8]) of the same sequence?
**A.** 8.97 upbm affinity estimate (log intensity, higher = more binding, comparable within an allelic series)

**Q.** What about the binding signal (HOXC9 [9]) of the same sequence?
**A.** 9.52 upbm affinity estimate (log intensity, higher = more binding, comparable within an allelic series)

**Q.** And the binding signal (MSX2 [10])?
**A.** 9.5 upbm affinity estimate (log intensity, higher = more binding, comparable within an allelic series)

**Q.** What about the binding signal (SHOX [4]) of the same sequence?
**A.** 7.17 upbm affinity estimate (log intensity, higher = more binding, comparable within an allelic series)

**Q.** And the binding signal (HOXC9 [11])?
**A.** 9.51 upbm affinity estimate (log intensity, higher = more binding, comparable within an allelic series)

**Q.** What about the binding signal (MSX2 [12]) of the same sequence?
**A.** 9.58 upbm affinity estimate (log intensity, higher = more binding, comparable within an allelic series)

**Q.** And the binding signal (HOXC9 [13])?
**A.** 9.62 upbm affinity estimate (log intensity, higher = more binding, comparable within an allelic series)

**Q.** And the binding signal (MSX2 [14])?
**A.** 9.57 upbm affinity estimate (log intensity, higher = more binding, comparable within an allelic series)

**Q.** What about the binding signal (HOXB6 [15]) of the same sequence?
**A.** 8.99 upbm affinity estimate (log intensity, higher = more binding, comparable within an allelic series)

**Q.** How did the binding signal (SHOX [1]) turn out when CGACCGCC was run?
**A.** 7.14 upbm affinity estimate (log intensity, higher = more binding, comparable within an allelic series)

**Q.** What about the binding signal (SIX6 [16]) of the same sequence?
**A.** 8.99 upbm affinity estimate (log intensity, higher = more binding, comparable within an allelic series)

**Q.** What about the binding signal (SIX6 [17]) of the same sequence?
**A.** 8.82 upbm affinity estimate (log intensity, higher = more binding, comparable within an allelic series)

**Q.** What about the binding signal (SIX6 [18]) of the same sequence?
**A.** 8.95 upbm affinity estimate (log intensity, higher = more binding, comparable within an allelic series)

**Q.** What about the binding signal (SIX6 [19]) of the same sequence?
**A.** 8.87 upbm affinity estimate (log intensity, higher = more binding, comparable within an allelic series)

**Q.** And the binding signal (SIX6 [20])?
**A.** 9.03 upbm affinity estimate (log intensity, higher = more binding, comparable within an allelic series)

**Q.** What about the binding signal (SIX6 [21]) of the same sequence?
**A.** 8.84 upbm affinity estimate (log intensity, higher = more binding, comparable within an allelic series)

**Q.** What about the binding signal (SIX6 [22]) of the same sequence?
**A.** 8.91 upbm affinity estimate (log intensity, higher = more binding, comparable within an allelic series)

**Q.** What about the binding signal (SIX6 [23]) of the same sequence?
**A.** 9.05 upbm affinity estimate (log intensity, higher = more binding, comparable within an allelic series)

**Q.** What about the binding signal (SIX6 [24]) of the same sequence?
**A.** 8.92 upbm affinity estimate (log intensity, higher = more binding, comparable within an allelic series)

**Q.** What about the binding signal (SIX6 [25]) of the same sequence?
**A.** 8.95 upbm affinity estimate (log intensity, higher = more binding, comparable within an allelic series)

**Q.** What about the binding signal (SHOX [4]) of the same sequence?
**A.** 7.26 upbm affinity estimate (log intensity, higher = more binding, comparable within an allelic series)

**Q.** What about the binding signal (SIX6 [26]) of the same sequence?
**A.** 8.84 upbm affinity estimate (log intensity, higher = more binding, comparable within an allelic series)

**Q.** What about the binding signal (SIX6 [27]) of the same sequence?
**A.** 8.95 upbm affinity estimate (log intensity, higher = more binding, comparable within an allelic series)

**Q.** And the binding signal (SIX6 [28])?
**A.** 9.02 upbm affinity estimate (log intensity, higher = more binding, comparable within an allelic series)

**Q.** How did the binding signal (SHOX [1]) turn out when GTGCTTAA was run?
**A.** 9.04 upbm affinity estimate (log intensity, higher = more binding, comparable within an allelic series)
